Measured values as given in ChEMBL document CHEMBL3988442, “University of Dundee, Small-Polar-MMV Screening Library” (2021).
For some of these results: Entries with a potency or affinity are not part of this list.

Legend:
Parameters in all cases: scale not given: direction of the effect not stated beside the values
[1] = target: Protein translocase subunit SecA (Escherichia coli (strain K12)) (UniProt P10408); assay: Assay to Identify E. coli SecA ATPase Inhibitors; type: functional; conditions: 30 µM
Protein translocase subunit SecA (Escherichia coli (strain K12)), sequence (P10408 whole entry): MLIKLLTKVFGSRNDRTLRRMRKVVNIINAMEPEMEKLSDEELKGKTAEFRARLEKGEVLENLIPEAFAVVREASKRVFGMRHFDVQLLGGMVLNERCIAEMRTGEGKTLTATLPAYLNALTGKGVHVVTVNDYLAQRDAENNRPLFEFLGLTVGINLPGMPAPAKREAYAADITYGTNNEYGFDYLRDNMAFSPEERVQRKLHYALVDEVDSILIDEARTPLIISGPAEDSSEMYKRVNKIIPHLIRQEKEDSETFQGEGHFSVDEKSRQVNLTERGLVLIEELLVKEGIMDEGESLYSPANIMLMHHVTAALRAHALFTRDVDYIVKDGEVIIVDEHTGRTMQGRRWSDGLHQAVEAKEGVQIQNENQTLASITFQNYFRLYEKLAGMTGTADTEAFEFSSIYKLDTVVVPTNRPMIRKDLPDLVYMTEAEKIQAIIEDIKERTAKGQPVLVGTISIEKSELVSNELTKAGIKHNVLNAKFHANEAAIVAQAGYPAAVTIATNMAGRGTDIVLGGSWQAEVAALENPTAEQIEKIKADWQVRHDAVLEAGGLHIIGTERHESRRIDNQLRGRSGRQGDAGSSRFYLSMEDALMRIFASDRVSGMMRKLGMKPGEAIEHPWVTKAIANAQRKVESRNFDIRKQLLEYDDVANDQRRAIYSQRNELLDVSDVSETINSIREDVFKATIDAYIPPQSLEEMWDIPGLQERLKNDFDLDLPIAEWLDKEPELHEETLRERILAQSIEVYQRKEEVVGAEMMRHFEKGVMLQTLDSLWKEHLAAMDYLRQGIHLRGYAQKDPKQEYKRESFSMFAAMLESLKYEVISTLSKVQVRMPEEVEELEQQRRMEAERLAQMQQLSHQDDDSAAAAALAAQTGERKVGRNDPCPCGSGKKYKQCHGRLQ

[2] = target: T1, Ubiquitin-activating enzyme e1, putative (Leishmania donovani (strain BPK282A1)) (UniProt E9BSI1); assay: Leishmania donovani Ubiquitin Activating Enzyme (LdE1); type: functional; conditions: 30 µM
T1 sequence (whole entry): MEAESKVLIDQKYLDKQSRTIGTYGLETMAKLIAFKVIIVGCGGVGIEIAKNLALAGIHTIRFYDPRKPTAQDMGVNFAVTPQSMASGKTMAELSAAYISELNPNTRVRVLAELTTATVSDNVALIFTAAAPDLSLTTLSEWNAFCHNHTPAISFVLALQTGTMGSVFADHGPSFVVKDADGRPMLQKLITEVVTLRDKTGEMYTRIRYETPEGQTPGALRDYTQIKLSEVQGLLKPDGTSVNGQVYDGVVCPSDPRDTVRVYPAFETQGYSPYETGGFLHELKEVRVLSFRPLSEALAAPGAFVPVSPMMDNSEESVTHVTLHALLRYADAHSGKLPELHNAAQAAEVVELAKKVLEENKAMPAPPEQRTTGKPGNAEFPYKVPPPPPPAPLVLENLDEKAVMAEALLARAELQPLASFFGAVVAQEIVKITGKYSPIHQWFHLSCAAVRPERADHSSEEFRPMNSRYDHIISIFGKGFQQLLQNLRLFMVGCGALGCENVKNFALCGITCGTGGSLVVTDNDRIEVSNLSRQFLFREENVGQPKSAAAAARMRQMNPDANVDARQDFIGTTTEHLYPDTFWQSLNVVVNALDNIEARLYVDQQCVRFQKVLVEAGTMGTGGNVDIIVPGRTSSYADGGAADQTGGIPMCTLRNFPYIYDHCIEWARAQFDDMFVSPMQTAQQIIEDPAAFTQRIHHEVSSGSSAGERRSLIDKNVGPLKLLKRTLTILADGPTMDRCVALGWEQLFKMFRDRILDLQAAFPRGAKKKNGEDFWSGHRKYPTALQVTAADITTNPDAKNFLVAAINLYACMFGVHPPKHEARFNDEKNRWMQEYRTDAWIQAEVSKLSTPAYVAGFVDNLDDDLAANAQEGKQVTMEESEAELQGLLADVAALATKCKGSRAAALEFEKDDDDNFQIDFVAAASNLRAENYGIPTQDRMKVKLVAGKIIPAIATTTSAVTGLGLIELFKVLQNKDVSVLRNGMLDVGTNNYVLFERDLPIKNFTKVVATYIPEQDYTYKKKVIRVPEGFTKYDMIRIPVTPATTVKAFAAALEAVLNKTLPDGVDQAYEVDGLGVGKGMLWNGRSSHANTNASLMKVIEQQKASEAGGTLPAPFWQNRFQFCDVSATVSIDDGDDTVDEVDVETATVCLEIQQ

[3] = target: AMP-activated protein kinase, AMPK (Homo sapiens) (UniProt P54646+O43741+P54619+Q9UGJ0+Q9Y478+Q13131+Q9UGI9); assay: AMP-dependent Kinase enzyme assay. An in vitro enzyme assay that detects ADP turnover that is directly proportional to AMPK activity. This uses naive AMPK that is activated during the assay with MK-8722; type: functional; conditions: 30 µM
[4] = target: Sialic acid-binding Ig-like lectin 9 (Homo sapiens) (UniProt Q9Y336); assay: Hs-Siglec9 ALPHAscreen SOP 20170721; conditions: 10 µM
Sialic acid-binding Ig-like lectin 9 (Homo sapiens), sequence (Q9Y336 whole entry): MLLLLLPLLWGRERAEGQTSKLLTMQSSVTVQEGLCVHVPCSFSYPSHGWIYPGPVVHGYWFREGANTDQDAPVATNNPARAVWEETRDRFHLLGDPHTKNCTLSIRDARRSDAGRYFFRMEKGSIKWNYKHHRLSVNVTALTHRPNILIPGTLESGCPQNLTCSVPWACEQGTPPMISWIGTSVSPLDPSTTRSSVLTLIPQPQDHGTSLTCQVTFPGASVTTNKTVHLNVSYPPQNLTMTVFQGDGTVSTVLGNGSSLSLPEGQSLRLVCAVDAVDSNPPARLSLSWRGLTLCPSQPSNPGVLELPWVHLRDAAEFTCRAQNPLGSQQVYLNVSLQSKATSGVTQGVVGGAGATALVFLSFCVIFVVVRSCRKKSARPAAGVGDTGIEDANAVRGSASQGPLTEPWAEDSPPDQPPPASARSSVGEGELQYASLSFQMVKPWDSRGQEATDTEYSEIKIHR

Trypanosoma cruzi = assay: Trypanosoma cruzi phosphomannomutase and mannose-1-phosphate guanylyltransferase assay; type: functional; conditions: 10 µM
[5] = target: T2, Arginase-2, mitochondrial (Homo sapiens) (UniProt P78540); assay: in vitro enzyme assay to detect the production of urea directly proportional to the activity of Arginase II; type: functional; conditions: 33.3 µM; also: in the data most compounds retested in dose-response had high values
T2 sequence (whole entry): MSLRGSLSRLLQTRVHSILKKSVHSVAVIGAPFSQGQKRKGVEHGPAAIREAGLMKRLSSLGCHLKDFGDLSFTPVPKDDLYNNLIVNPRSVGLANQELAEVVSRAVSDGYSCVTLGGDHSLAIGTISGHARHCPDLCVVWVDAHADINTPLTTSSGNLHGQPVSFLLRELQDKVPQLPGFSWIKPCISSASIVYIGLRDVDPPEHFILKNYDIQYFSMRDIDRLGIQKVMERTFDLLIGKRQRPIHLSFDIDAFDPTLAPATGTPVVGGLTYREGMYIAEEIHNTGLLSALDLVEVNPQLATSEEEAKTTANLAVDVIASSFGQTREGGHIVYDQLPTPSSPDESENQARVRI

[6] = target: T3, Proteasome subunit beta (Trypanosoma cruzi) (UniProt O96673); assay: Trypanosoma cruzi proteasome chymotrypsin-like activity (TcProtChymo) assay.; also: in the data most compounds retested in dose-response had high values; type: functional; conditions: 9.37 µM
T3 sequence (whole entry): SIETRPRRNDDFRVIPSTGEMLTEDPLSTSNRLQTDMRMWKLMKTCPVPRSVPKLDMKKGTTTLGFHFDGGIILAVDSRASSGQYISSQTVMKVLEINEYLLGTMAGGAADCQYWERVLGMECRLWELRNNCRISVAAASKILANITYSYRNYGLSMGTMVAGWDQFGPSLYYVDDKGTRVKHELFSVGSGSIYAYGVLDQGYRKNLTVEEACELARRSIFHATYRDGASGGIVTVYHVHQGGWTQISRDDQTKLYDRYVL

Homo sapiens = organism: Homo sapiens; assay: To identify inhibition of the IFN signalling (Jak-Stat) pathway via expression of an eGFP reporter gene under the control of an IFN-stimulated response element (ISRE) containing MxA promoter.; type: functional; conditions: 30 µM
[7] = target: T4, Tyrosyl-tRNA synthetase, putative (Trypanosoma cruzi (strain CL Brener)) (UniProt Q4DSP6); assay: Trypanosoma cruzi tyrosyl tRNA synthetase (TcYRS) _High Tyrosine SOP; type: functional; conditions: 30 µM; also: in the data most compounds retested in dose-response had high values
T4 sequence (whole entry): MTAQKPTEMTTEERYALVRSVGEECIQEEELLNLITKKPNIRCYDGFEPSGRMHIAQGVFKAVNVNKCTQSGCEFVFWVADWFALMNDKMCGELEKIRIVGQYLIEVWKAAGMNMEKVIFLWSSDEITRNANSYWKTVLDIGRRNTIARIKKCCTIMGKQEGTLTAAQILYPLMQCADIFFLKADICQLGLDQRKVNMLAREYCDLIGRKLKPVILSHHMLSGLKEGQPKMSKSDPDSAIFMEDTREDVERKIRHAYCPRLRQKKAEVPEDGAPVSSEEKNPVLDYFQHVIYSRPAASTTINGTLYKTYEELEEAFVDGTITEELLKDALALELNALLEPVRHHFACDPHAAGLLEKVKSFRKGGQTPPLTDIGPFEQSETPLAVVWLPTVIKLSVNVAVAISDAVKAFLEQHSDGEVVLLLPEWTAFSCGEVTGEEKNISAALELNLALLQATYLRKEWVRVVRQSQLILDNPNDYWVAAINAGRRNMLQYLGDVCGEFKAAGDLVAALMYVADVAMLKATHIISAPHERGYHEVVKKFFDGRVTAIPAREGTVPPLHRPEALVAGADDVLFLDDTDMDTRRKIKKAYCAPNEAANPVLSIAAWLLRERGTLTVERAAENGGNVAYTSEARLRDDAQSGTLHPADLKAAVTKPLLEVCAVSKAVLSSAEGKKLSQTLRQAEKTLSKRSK

[8] = target: T4, Tyrosyl-tRNA synthetase, putative (Trypanosoma cruzi (strain CL Brener)); assay: Trypanosoma cruzi tyrosyl tRNA synthetase (TcYRS) SOP; type: functional; conditions: 30 µM
[9] = target: Chromo domain-containing protein 1 (Saccharomyces cerevisiae (strain ATCC 204508 / S288c) (Baker's yeast)) (UniProt P32657); assay: ScCHD-1 Enzyme Inhibition Assay; type: functional; conditions: 30 µM; also: in the data most compounds retested in dose-response had high values
Chromo domain-containing protein 1 (Saccharomyces cerevisiae (strain ATCC 204508 / S288c) (Baker's yeast)), sequence (P32657 whole entry, the tested form may be a part): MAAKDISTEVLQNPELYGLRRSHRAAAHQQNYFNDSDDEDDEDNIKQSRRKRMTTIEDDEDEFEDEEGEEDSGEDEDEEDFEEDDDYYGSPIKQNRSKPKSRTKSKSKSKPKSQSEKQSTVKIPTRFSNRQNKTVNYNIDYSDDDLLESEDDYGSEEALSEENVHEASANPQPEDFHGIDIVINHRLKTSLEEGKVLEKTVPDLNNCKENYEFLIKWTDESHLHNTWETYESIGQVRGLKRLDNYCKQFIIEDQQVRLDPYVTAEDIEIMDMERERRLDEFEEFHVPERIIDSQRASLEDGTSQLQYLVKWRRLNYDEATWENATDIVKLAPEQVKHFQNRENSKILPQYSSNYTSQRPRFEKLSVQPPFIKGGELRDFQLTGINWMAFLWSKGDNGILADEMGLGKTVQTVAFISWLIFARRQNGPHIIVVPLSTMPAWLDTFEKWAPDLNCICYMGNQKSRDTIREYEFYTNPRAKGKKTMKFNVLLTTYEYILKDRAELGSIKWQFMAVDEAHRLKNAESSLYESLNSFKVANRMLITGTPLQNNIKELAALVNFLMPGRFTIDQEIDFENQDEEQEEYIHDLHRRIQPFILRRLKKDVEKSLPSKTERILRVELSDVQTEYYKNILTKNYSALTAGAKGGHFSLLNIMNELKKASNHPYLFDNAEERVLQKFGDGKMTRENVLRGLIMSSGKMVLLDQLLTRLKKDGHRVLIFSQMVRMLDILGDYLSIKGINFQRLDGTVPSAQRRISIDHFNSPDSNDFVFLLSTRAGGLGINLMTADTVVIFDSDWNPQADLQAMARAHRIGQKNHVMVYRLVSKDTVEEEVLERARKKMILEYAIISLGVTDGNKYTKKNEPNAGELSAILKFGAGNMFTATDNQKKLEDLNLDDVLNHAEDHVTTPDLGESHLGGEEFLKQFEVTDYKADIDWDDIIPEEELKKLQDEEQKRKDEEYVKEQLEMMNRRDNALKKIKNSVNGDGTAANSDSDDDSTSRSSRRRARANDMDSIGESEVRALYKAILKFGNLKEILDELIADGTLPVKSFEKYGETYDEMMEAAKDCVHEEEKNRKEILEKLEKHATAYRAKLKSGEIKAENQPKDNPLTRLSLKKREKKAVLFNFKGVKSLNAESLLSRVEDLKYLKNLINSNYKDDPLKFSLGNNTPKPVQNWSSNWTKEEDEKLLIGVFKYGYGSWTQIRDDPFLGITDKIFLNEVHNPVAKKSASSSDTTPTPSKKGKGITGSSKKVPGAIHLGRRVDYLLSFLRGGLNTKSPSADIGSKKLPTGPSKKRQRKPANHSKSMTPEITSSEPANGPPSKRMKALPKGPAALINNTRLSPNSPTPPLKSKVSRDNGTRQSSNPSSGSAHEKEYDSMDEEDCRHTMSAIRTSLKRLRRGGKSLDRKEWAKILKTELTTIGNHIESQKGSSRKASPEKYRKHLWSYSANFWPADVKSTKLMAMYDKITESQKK

Row | Structure (SMILES) | Percent Effect [1] [%] | Percent Effect [2] [%] | Percent Effect [3] [%] | Percent Effect [4] [%] | Percent Effect (Trypanosoma cruzi) [%] | Percent Effect [5] [%] | Percent Effect [6] [%] | Percent Effect (Homo sapiens) [%] | Percent Effect [7] [%] | Percent Effect [8] [%] | Percent Effect [9] [%]
1 | CC(NC(=O)c1cccs1)C(=O)NCc1ccccc1CN1CCCC1 (configuration not stated) | -4.29 | 23.4 | -5.29 | 2.04 | 4.12 | 3.2 | 12.5 | 5.06 | 12.6 | 21.9 | -11.2
2 | Cc1ccc(S(=O)(=O)NC(=O)c2cccc(OCC(N)=O)c2)s1 | -3.68 | 20.2 | -5.82 | -5.61 | 0.0944 | 4.18 | 12 | 4.54 | 6.4 | 13.9 | -5.68
3 | O=C(NCN1CCc2ccccc2C1)c1cnccn1 | -0.536 | 2.7 | -2.81 | -3.19 | -7.33 | 2.73 | 10.4 | 0.709 | 1.07 | 6.17 | -6.84
4 | Cc1cnn(CC2CN(CCS(=O)(=O)c3ccccc3)CCO2)c1 (configuration not stated) | -8.49 | 0 | 0.043 | -0.479 | -2.25 | -0.248 | 5.41 | 12.1 | 5.38 | 1.24 | -5.16
5 | CCn1ncc2c1C(COC)CN(Cc1ccc(OC)cc1)C2 (configuration not stated) | -1.81 | 5.41 | -4.68 | 14.4 | 2.44 | 0.744 | 3.35 | 40 | 2.15 | 6.17 | -11.4
6 | CC(=O)NC1CCCN(C(=O)Nc2cnc3c(cnn3C(C)C)c2)C1 (configuration not stated) | -3.14 | 16.2 | 0.9 | 4.02 | -4.55 | -1.29 | 12.2 | 5.99 | 7.92 | 23.2 | -5.36
7 | CN(Cc1cccs1)C(=O)CN1CCCC1Cn1cncn1 (configuration not stated) | -1.48 | 10.4 | -63.7 | 2.24 | -1.08 | -5.52 | 20.3 | -3.55 | 7.53 | 13.6 | -2.25
8 | CC(C)(C)c1nnc(CN2CCN(S(C)(=O)=O)CC2)o1 | -2.63 | 13.5 | -2.69 | 19.5 | 3.48 | 1.43 | 12.1 | 5.81 | 2.65 | 12.2 | -3.73
9 | CCC(=O)N1CCC(Cc2ccccc2-c2ccccc2)(C(N)=O)C1 (configuration not stated) | -3.32 | 13.3 | 10.4 | -2.64 | 3.94 | 7.69 | 8.37 | 16.6 | 1.06 | 16.7 | -4.71
10 | CCn1nc(C)c2ncnc(NCCCN3CCOCC3)c21 | -5.99 | 9.33 | -3.7 | 9.5 | 0.786 | -2.64 | 12.2 | -4.74 | 5.29 | 12.8 | -10.7
11 | O=C(NCc1nnc2n1CCCC2)N(Cc1ccccc1F)C1CC1 | -2.88 | 5.41 | -1.8 | 0.0872 | -2.12 | -2.38 | 12.8 | 7.52 | 0.529 | 0 | -4.24
12 | CN1CC(=O)N(c2ccsc2)CC12CCN(S(C)(=O)=O)C2 (configuration not stated) | -4.15 | 0 | -4.23 | -4.81 | 6.84 | -2.5 | 20 | -12.5 | 3.96 | 11 | -0.42
13 | Cn1nc(C#N)c2c1CN(C(=O)c1cccnc1)CCC2 | -4.61 | 2.6 | -0.491 | -7 | -2.66 | -1.94 | 3.13 | 6.32 | -2.12 | -6.41 | -0.821
14 | CCOc1cccc2c1OCC(C(=O)NS(=O)(=O)Cc1ccccc1)=C2 | -2.71 | 0 | 1.17 | -4.5 | -8.59 | 24.9 | 2.52 | 24.4 | -10.3 | -6.17 | -6.55
15 | Cn1ccnc1CN1CCC2(CC1)CC(NC(=O)c1ccccn1)CO2 (configuration not stated) | -1.87 | 20.8 | -1.66 | -10.3 | 1.28 | 3.23 | 9.4 | 0.302 | -20.1 | 16.7 | -10.2
16 | O=C(NCCCN1CCOCC1)c1cc(-c2ccc3c(c2)CCO3)n[nH]1 | -5.47 | -20 | -0.583 | 0.426 | 2.36 | -15 | 12.2 | -4.93 | 1.06 | -2.56 | -5.21
17 | CS(=O)(=O)c1snnc1C1CCN(Cc2ccncc2)CC1 | -6.59 | 4.05 | 2.28 | -0.45 | -3.75 | -2.09 | 9.83 | 23.2 | 0 | 1.3 | 5.8
